Most compounds without a hit are left out; they make up all but 17% or so of the library.
TDP1 inh – TDP1 (human) enzyme inhibition. recombinant TDP1, AlphaScreen DNA substrate cleavage. 350,000 tested, 0.28% active. Potency, µM (top dose mostly 130 µM), hits mostly inhibitors. Q9NUW8; note: nearly all actives have a fitted effect of over 40% in size
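AlphaScreen read-out: signal falls as enzyme removes the 3' tyrosine-FITC from a 5'-biotinylated DNA oligo (15 nM, 5 min, RT). Enzyme was E. coli-made recombinant Tdp1 at 1 nM, exposed to compound for 15 min beforehand; beads 10 ug/ml, 10 min.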
ClpP mod – qHTS Assay for Activators of ClpP; ATP-dependent Clp protease proteolytic subunit (Bacillus subtilis (strain 168)), P80244; purified B. subtilis ClpP, FRET peptide cleavage, 20 min; Potency, µM (doses to about 57.5 µM); 340,000 tested, 1.9% active; active = well fitted falling curve with a large enough effect; inconclusive = small, poorly fitted or top-dose-only effect; inactive = no such curve, though single readings can be large or run the other way; note: the source files actives as falling curves though it sought activators and does not explain the sign; nearly all actives have a fitted effect of over 65% in size
Target sequence (P80244 whole entry, looked up): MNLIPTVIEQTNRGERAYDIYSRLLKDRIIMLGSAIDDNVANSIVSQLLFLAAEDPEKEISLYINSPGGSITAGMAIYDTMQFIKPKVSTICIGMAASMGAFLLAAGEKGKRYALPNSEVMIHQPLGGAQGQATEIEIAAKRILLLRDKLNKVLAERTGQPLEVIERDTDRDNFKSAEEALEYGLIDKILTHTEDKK
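ClpP 10 microg/mL final, pH 8 Tris/KCl buffer with BSA, glycerol, Tween-20; compound pinned in; FRET-FV substrate; RT 20 min; Ex320/Em430; ΔFRET vs ADEP 5.8 microM, DMSO, no enzyme.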
DT40 TDP1 no CPT – qHTS for Inhibitors of human tyrosyl-DNA phosphodiesterase 1 (TDP1): qHTS in cells in absence of CPT | DT40 Tdp1-/- hTDP1 cells, no CPT, ATP luminescence, 48 h | Potency, µM (top dose mostly 46.2 µM), actives largely listed as inhibitors | 420,000 tested, 15% active | AID 686978, 2013; note: nearly all actives have a fitted effect of over 55% in size
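Readout: luminescence from CellTiter-Glo after 30 min in the dark at RT. Cells: DT40 Tdp1-/- with stable hTDP1, 400/well. Exposure: compounds alone, ≥48 hr, 37 °C.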
TDP1 cell CPT – growth inhibition of DT40 Tdp1-/-;hTDP1 cells with camptothecin (screen for TDP1 inhibitors) | chicken DT40 Tdp1-/-;hTDP1 cells + 20 nM CPT, ATP luminescence, 48 h | 420,000 tested, 12% active | Potency, µM (series often up to 46.2 µM), most hits filed as inhibitors; note: nearly all actives have a fitted effect of over 55% in size
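Chicken DT40 Tdp1-/- cells stably complemented with human TDP1 were seeded at 400 cells/well in medium containing 20 nM camptothecin, exposed to pin-transferred compounds, and grown at 37 °C for at least 48 hr. Viability was read as ATP luminescence.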
Hits are given with their value; - = inactive; ? = inconclusive; . = no result given; ! = not active in a repeat; [ ] = remark or other dose. Unless noted, calls come from the whole dose curve; as a rule, active = well fitted curve in the direction sought with a large enough effect; inconclusive = small, poorly fitted or top-dose-only effect, or another doubt; inactive = no such curve, though single readings can be large; an effect the other way counts as inactive or inconclusive.

SMILES | TDP1 inh | ClpP mod | DT40 TDP1 no CPT | TDP1 cell CPT
CCOP(=S)(OCC)SCSC(C)(C)C | - | . | . | .
Cc1cccc(CN2C(=O)CN=C(c3ccccc3)c3ccccc32)c1 | - | - | 5.8µM | 5.8µM
Cc1ccc(/C=C2\C(=O)NC(=S)N(c3cccc(F)c3)C2=O)o1 | - | - | ? | 18.4µM
Cc1ccccc1NC(=O)NCCN1CC1 | - | - | 7.31µM | 4.11µM
O=[N+]([O-])c1ccc(S(=O)(=O)NCC(c2ccco2)N2CCc3ccccc3C2)cc1 (configuration not stated) | -[0.505 µM] | - | ? | -
c1ccc(-c2ccc(CN3Cc4ccccc4-n4nncc4C3)cc2)cc1 | . | - | 5.17µM | 4.61µM
C[C@H](CCC(=O)O)[C@H]1CC[C@@H]2[C@@H]3[C@@H](O)C[C@H]4C[C@@H](O)CC[C@@]4(C)[C@H]3CC[C@@]21C | -[21 µM] | . | . | .
COC(=O)c1cn(C(=O)c2cccc3ccccc23)c2ccccc12 | - | - | 9.2µM | 8.2µM
CC(C)c1oc(=O)cc2c1[C@@H](O)[C@H]1OC(=O)[C@@]3(C)C[C@@H](O)[C@@H](O)[C@@]2(C)C13 (some centres not stated) | - | - | 1.84µM | 2.06µM
CCOC(=O)C1(c2ccccc2)CCN(CC(=O)Nc2ccc(C)cc2)CC1 | . | - | ? | ?
NC1(C(=O)O)CCCc2ccc(N(CCCl)CCCl)cc21 (configuration not stated) | . | . | 2.31µM | 1.64µM
CC1CC[C@]2(NC1)OC1CC3C4CC=C5CC(O)CC[C@@]5(C)C4CC[C@]3(C)C1C2C (some centres not stated) | - | . | - | -
O=C(c1ccc(F)cc1)N1CCC(c2nc(-c3ccc(S(=O)(=O)N4CCCC4)cc3)no2)CC1 | - | - | 12µM | 21µM
ClCc1ccccn1 | - | . | . | .
COc1ccc(-n2c(CN3CCOCC3)nc3ccccc3c2=O)c(OC)c1 | . | - | ? | ?
CC[C@H](CO)Nc1nc(NCc2ccccc2)c2ncn(C(C)C)c2n1 | - | . | 22µM! | 24.7µM
Cc1ccc(C)c(OCC(=O)N2CCCN(C)CC2)c1 | - | - | - | -
O=C(Nc1ccc2c(c1)OCO2)c1cccn(Cc2cccc(F)c2)c1=O | - | - | - | -
Cc1ccc(NC(=O)N(Cc2ccc3c(c2)OCO3)C2CCN(Cc3ccccc3)CC2)cc1Cl | - | - | 14.6µM | 4.61µM
COC(=O)c1ccccc1C(=O)OC | - | . | - | -
CC(C)OP(=O)(OC(C)C)C(NCc1ccccc1)c1ccccc1 (configuration not stated) | - | - | 23µM | ?
CC(C)c1cccc(C(C)C)c1OC(=O)NC(=O)c1c(F)cccc1F | - | - | - | ?
NC(=O)c1ccc(N=Cc2c(O)n(Cc3ccco3)c(=O)[nH]c2=O)cc1 | 28µM | - | - | -
COC(=O)C1=C(c2cccc(OCc3ccccc3)c2)C[C@@H]2CC[C@H]1N2C(=O)NCc1ccc(OC)cc1 | - | - | 16.4µM | 11.6µM
C/C=C1/CC(C)C(C)(O)C(=O)OCC2CCN3CCC(OC1=O)C23 (configuration not stated) | - | . | - | -
Cn1c(=O)n(C)c2cc(CNCCc3ccc(F)cc3)ccc21 | - | - | 26µM | 16µM
Cc1ncoc1C(=O)NCC1=C(c2ccc3ccccc3c2)C[C@@H]2CC[C@H]1N2Cc1ccco1 | . | - | ? | ?
